# Only some compounds are listed: those with a hit (about 6.8% of all), similar ones and a draw of the others.
# Pf Dd2 growth: inhibitors of Plasmodium falciparum Dd2 growth; P. falciparum Dd2 growth, SYBR Green, 72 h; hits give low values; activity change, % at 10 µM; 2.3% of 94,000 active; AID 1159554; in the data active = activity change below about -80%; inconclusive = no clear call, values can overlap the other calls
# C diff growth: inhibitors of Clostridium difficile growth. growth activity, negative = inhibition, % at 16 µg/mL (by protocol). 0.25% of 86,000 active. Clostridium difficile clinical isolate growth, OD600, 24 h; hits give low values;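 active = mean growth activity at or below -80% and every replicate also at or below -80%; inconclusive = mean at or below -80% but some replicate above -80%; inactive = mean growth activity above -80%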;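 also: 0% = DMSO wells and -100% = levofloxacin 16 µg/mL wells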
# T cruzi growth-1: inhibitors of T. cruzi proliferation. T. cruzi beta-gal in NIH3T3, GalScreen luminescence, 90 h. inhibition, % at 8.34 µM. 5.9% of 77,000 active;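 active = mean inhibition above about 93%, with at least 55% of replicates each passing it, limit read from the data, passing the limit was not always enough; inconclusive = only one of those two conditions holds; inactive = neither condition holds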
# T cruzi growth-2: Trypanosoma cruzi proliferation inhibition; 72% of 5,600 active; T. cruzi beta-gal in NIH3T3, GalScreen luminescence, 90 h; inhibition, % at 8.35 µM; shares compounds with T cruzi growth-1; AID 651739;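 active = mean replicate inhibition above about 95% and at least 55% of replicates individually reaching it, limit read from the data; inconclusive = only one of the two criteria is met; inactive = neither criterion is met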
# T cruzi growth-3: Trypanosoma cruzi proliferation inhibition; 21% of 5,600 active; AID 651740; T. cruzi beta-gal in NIH3T3, GalScreen luminescence, 90 h; shares compounds with T cruzi growth-1; inhibition, % at 2.09 µM;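 active = mean inhibition above about 95%, with at least 55% of replicates also reaching it, limit read from the data; inconclusive = meets just one of the two conditions; inactive = meets neither condition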;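 also: plate controls were neutral control median for no effect and positive control median for full effect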
# 3T3 cytotox: kills mouse NIH/3T3 fibroblasts | shares compounds with T cruzi growth-1 | NIH/3T3 viability, CellTiter-Glo ATP luminescence, 90 h | cytotoxicity (signal decrease), % at 8.35 µM | 14% of 5,600 active;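 active = mean signal decrease across replicates above about 35% based on untreated-well scatter, with enough replicates individually passing, limit read from the data; inconclusive = no rule stated though some were filed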;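 also: 0% = median of neutral control wells and 100% = median of positive control wells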
# 3T3 cytotox 2: NIH/3T3 (mouse) viability loss; shares compounds with T cruzi growth-1; NIH/3T3 viability, CellTiter-Glo ATP luminescence, 90 h; inhibition, % at 24.9 µM; 56% of 5,600 active;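 active = mean loss of cell viability signal at or above a set limit, and enough replicates individually reaching it; inconclusive = meets only the mean limit or only the replicate share; inactive = meets neither condition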;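 also: 0% = median of neutral control wells and 100% = median of positive control wells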
# Starred values were filed as active, the others as inactive; ? = inconclusive; / = no result shown; ! = a repeat was not active.
SMILES,Pf Dd2 growth,C diff growth,T cruzi growth-1,T cruzi growth-2,T cruzi growth-3,3T3 cytotox,3T3 cytotox 2
CC(C)N(C[C@@H]1N[C@@H](CO)[C@@H]1c1ccccc1)S(=O)(=O)c1ccccc1,-7,3,19,/,/,/,/
CC(C)CC#Cc1ccc2c(c1)O[C@H](CN(C)S(=O)(=O)c1cccc(F)c1)[C@H](C)CN([C@H](C)CO)S2(=O)=O,-77,5,112*,100*,116*,19,98*
C[C@H](CO)N1C[C@H](C)[C@@H](CN(C)C(=O)Nc2ccc3c(c2)OCO3)Oc2cc(C#Cc3ccccc3)ccc2S1(=O)=O,-71,7,131*,104*,71,4,13
CC(C)NC(=O)Nc1ccc2c(c1)CC(=O)N([C@@H](C)CO)C[C@@H](C)[C@H](CN(C)Cc1ccc3c(c1)OCO3)O2,-23,-2,-34,/,/,/,/
COc1ccccc1NC(=O)N1CCCCN2[C@H](CO)[C@@H](c3ccc(-c4cccc(F)c4)cc3)[C@@H]2C1,-50,15,111,/,/,/,/
O=C(C1CCC1)N1CCCCN2[C@H](CO)[C@H](c3ccc(-c4ccncc4)cc3)[C@H]2C1,3,-5,101*,92,82,-14,-13
C[C@@H]1CN([C@H](C)CO)S(=O)(=O)c2ccc(C#Cc3ccncc3)cc2O[C@@H]1CN(C)CC1CC1,-51,0,-27,/,/,/,/
C/C=C/c1ccc([C@H]2[C@@H](C#N)N(c3nc(CC)cs3)[C@@H]2CO)cc1,-47,2,?,101*,23,1,6
C[C@H](CO)N1C[C@H](C)[C@@H](CN(C)Cc2ccc(C(=O)Nc3ccccc3N)cc2)Oc2ccc(NS(=O)(=O)c3ccccc3)cc2C1=O,35,-6,29,/,/,/,/
Cc1ccccc1S(=O)(=O)N1CCCCN2[C@@H](CO)[C@H](c3ccc(-c4cccnc4)cc3)[C@@H]2C1,-25,4,102*,102*,71,30,38*
COc1ccccc1CNC(=O)C[C@H]1C[C@H]2c3cc(NC(=O)NC4CCCC4)ccc3O[C@H]2[C@@H](CO)O1,13,0,68,/,/,/,/
CC(C)NC(=O)N(C)C[C@H]1Oc2ccc(NC(=O)c3ccncc3)cc2C(=O)N([C@@H](C)CO)C[C@@H]1C,6,-3,-24,/,/,/,/
COc1ccc(CN2C[C@@H](O)COC[C@@H]3O[C@@H](CC(=O)NCCN4CCCC4)CC[C@H]32)cc1,-19,3,32,/,/,/,/
CS(=O)(=O)N1[C@H](C#N)[C@H](c2ccc(C#CC3CCCCC3)cc2)[C@@H]1CO,-42,-16,?,101*,107*,2,42*
Cc1cccc(-c2ccc([C@@H]3[C@H](CO)N4CCCCN(C(=O)NC(C)C)C[C@@H]34)cc2)c1,-23,-3,104*,110*,84,24,105*
C[C@@H]1CN([C@@H](C)CO)S(=O)(=O)c2ccc(C#CC3CCCC3)cc2O[C@H]1CN(C)C(=O)Cc1ccncc1,-86*,-15,113*,99*,47,21,72*
COc1ccccc1NC(=O)N1C[C@@H](C)[C@H](OC)CN(C)C(=O)c2cc(NC(=O)c3cc(C)on3)ccc2OC[C@H]1C,-23,/,24,/,/,/,/
O=C(C[C@@H]1C[C@@H]2c3cc(NS(=O)(=O)c4ccccc4)ccc3O[C@@H]2[C@@H](CO)O1)N1CCOCC1,4,-9,8,/,/,/,/
CCCNC(=O)C[C@@H]1CC[C@H]2[C@@H](COC[C@H](O)CN2C(=O)Nc2c(C)noc2C)O1,5,-3,-26,/,/,/,/
C[C@@H](O)C#Cc1ccc2c(c1)O[C@H](CN(C)Cc1cccnc1)[C@@H](C)CN([C@@H](C)CO)S2(=O)=O,-6,1,67,/,/,/,/
C[C@H]1CN([C@@H](C)CO)C(=O)Cc2cc(NS(=O)(=O)c3ccccc3)ccc2O[C@@H]1CN(C)C(=O)Nc1ccccc1,-17,-4,1,/,/,/,/
COc1ccc(S(=O)(=O)N(C)C[C@@H]2Oc3ncc(C#Cc4cccc(F)c4)cc3C(=O)N([C@H](C)CO)C[C@@H]2C)cc1,-77,4,?,107*,77,30,48*
Cc1ccc(-c2cnc3c(c2)C(=O)N([C@H](C)CO)C[C@@H](C)[C@@H](CN(C)Cc2ccccc2F)O3)cc1,-6,0,71,/,/,/,/
O=C(NC1CCCC1)N1CCCCN2[C@H](CO)[C@@H](c3ccc(-c4cccnc4)cc3)[C@H]2C1,-19,-9,29,/,/,/,/
Cc1ccc(-c2ccc3c(c2)O[C@@H](CN(C)Cc2cncnc2)[C@H](C)CN([C@H](C)CO)S3(=O)=O)cc1,-2,0,/,/,/,/,/
SMILES,Pf Dd2 growth,C diff growth,T cruzi growth-1,T cruzi growth-2,T cruzi growth-3,3T3 cytotox,3T3 cytotox 2
O=C(C[C@H]1CC[C@H]2[C@@H](COC[C@H](O)CN2Cc2ccccc2)O1)N[C@@H]1CCN(Cc2ccccc2)C1,-50,1,98*,99*,47,2,9
C[C@H](CO)N1C[C@H](C)[C@H](CN(C)C)Oc2ncc(-c3cc4ccccc4o3)cc2C1=O,1,-6,77,/,/,/,/
C[C@@H](NC(=O)C[C@@H]1C=C[C@@H](NC(=O)C2CCOCC2)[C@H](CO)O1)c1ccccc1,8,2,30,/,/,/,/
C[C@@H]1CN([C@@H](C)CO)C(=O)c2cc(N(C)C)ccc2O[C@@H](C)CCCCO[C@H]1CN(C)Cc1ccc2c(c1)OCO2,-8,-2,105*!,22,5,9,6
O=C(C[C@@H]1CC[C@H]2[C@@H](COC[C@H](O)CN2Cc2ccc(Oc3ccccc3)cc2)O1)N1CCOCC1,-5,/,-2,/,/,/,/
CC(=O)N1[C@@H]2c3ccc(C4=CCCCC4)c(=O)n3C[C@H]1[C@H](CO)[C@H]2C(=O)N[C@H](C)c1ccccc1,/,17,21,/,/,/,/
CCCNC(=O)N1[C@H](C#N)[C@H](c2ccc(C3=CCCCC3)cc2)[C@@H]1CO,?,-2,99*,101*,116*,22,33*
CC(C)NC(=O)Nc1ccc2c(c1)C(=O)N([C@@H](C)CO)C[C@H](C)[C@H](CN(C)S(=O)(=O)c1ccc(F)cc1)OCCCC[C@@H](C)O2,/,9,34,/,/,/,/
CO[C@H](CN(C)C(=O)C1CCOCC1)[C@@H](C)CN(C(=O)Nc1ccc(C(F)(F)F)cc1)[C@H](C)CO,-11,/,72,/,/,/,/
N#C[C@H]1[C@@H](c2ccc(-c3ccccc3)cc2)[C@@H](CO)N1C(=O)Cc1ccccc1,14,5,49,/,/,/,/
O=C(C[C@@H]1CC[C@H](NC(=O)c2ccncc2)[C@H](CO)O1)NCC1CCCCC1,2,/,6,/,/,/,/
CN1c2ccc(Br)cc2[C@H]2[C@H](CCN2S(=O)(=O)c2ccc(F)cc2)[C@H]1CO,20,-3,68,/,/,/,/
